From PubChem BioAssay
The entries come from a sample that favours hits as a whole.
TDP-43 tox inh = qHTS of TDP-43 Inhibitors: NCGC Sytravon Library Screen. yeast TDP-43 toxicity rescue, BacTiter-Glo growth, 24 h. Potency, µM (titrated, usually from 46.1 µM), usual class: activators. 45,000 compounds, 0.45% hits. AID 1347073, 2019; active means well fitted activation curve with a large enough effect; further: nearly all actives have a fitted effect of over 55% in size
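TDP-43-expressing yeast, pregrown in raffinose, seeded at OD600 0.02 in galactose medium with compound for 24 hr at 30 deg C. Growth read by BacTiter-Glo luminescence, so rescue of toxicity appears as activation.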
Large screens that a line does not name were inactive.

Cc1cccc(C2c3[nH]c4ccccc4c3CCN2C(=O)Cc2n[nH]c(C)n2)n1 (stereo not drawn)	none
CC(=O)c1ccc(C(=O)N2CCc3c([nH]c4ccccc34)C2c2cccc(C)n2)s1 (stereo not drawn)	TDP-43 tox inh 12.6µM
NS(=O)(=O)c1ccc(CCNc2ccn3nc(-c4cccc(C(F)(F)F)c4)cc3n2)cc1	none
O=C(Nc1ccccc1C(=O)N1CCCCC1)c1ccccc1C(F)(F)F	none
CCc1nc2ccc(C(=O)NCCCN3CCCC3=O)cn2c1N(C)C(=O)COc1ccccc1	none
Cc1ccccc1-n1c(SCC(=O)Nc2ccc(Cl)cc2Cl)nc(O)cc1=O	none
COc1ccc(C2CC(c3cccs3)=NN2C(=O)c2ccc(Br)o2)cc1 (stereo not drawn)	none
Cc1cccc(C2c3[nH]c4ccccc4c3CCN2Cc2ccc(C)s2)n1 (stereo not drawn)	none
O=C(Nc1cccnc1)c1cc(-c2ccc(Cl)cc2Cl)on1	none
COC(=O)c1cc(C(=O)Nc2ccc(Cl)cn2)cc([N+](=O)[O-])c1	none
Cc1cccc(N2CCN(C(=O)/C=C/c3cccs3)CC2)c1C	TDP-43 tox inh 14.1µM
COc1ccc(CCC(=O)N2CCCC(Nc3ccccc3)C2)cc1OC (stereo not drawn)	none
COc1ccccc1-c1ccc2c(c1)C(C)(Cc1ccc(Cl)c(Cl)c1)C(=O)N2 (stereo not drawn)	none
Cc1ccc(C2CC(c3cccs3)=NN2C(=O)CCl)cc1 (stereo not drawn)	TDP-43 tox inh 12.6µM
O=S(=O)(Nc1cccc(S(=O)(=O)N2CCCCC2)c1)c1ccccc1F	none
Cn1cc(-c2csc(C(O)c3ccc(F)cc3)n2)cn1 (stereo not drawn)	none
O=C(CCl)Nc1cccc(-c2cnc3ccccc3n2)c1	TDP-43 tox inh 12.6µM
CC1(C(=O)NC2CCCCCC2)CCN1C(=O)Cc1ccc(-c2ccccc2)cc1 (stereo not drawn)	none
O=S1(=O)N=C(N(Cc2cccs2)c2ccc(O)cc2)c2ccccc21	none
CC(NC(=O)COC(=O)c1c[nH]c2ccccc12)c1ccccc1 (stereo not drawn)	none
CC(=O)CC(=O)Nc1ncccn1	none
O=[N+]([O-])c1cccc(/C=N/n2cnnc2)c1	none
Cc1ccc(OC(C)C(=O)Nc2ccc(Cl)cn2)c([N+](=O)[O-])n1 (stereo not drawn)	none
CC(C)(C)c1cc2nc(NCCOc3ccccc3)ccn2n1	none
Cc1ccc(N(CC(=O)NCc2ccco2)C(=O)CCC(=O)Nc2nccs2)c(C)c1	none
Cc1ccc(CC2(C)C(=O)Nc3c(Cl)cccc32)cc1 (stereo not drawn)	TDP-43 tox inh 8.91µM
CCC(CO)N=C1CC(C)(C)CC(=O)/C1=C(/O)CCCN1C(=O)c2ccccc2C1=O (stereo not drawn)	none
O=C(CNCc1ccccc1)NCCCN1CCCC1=O	none
CC(=O)c1cccc(-c2ccnc3c2CC(C(=O)Nc2cccc(OC(F)(F)F)c2)O3)c1 (stereo not drawn)	TDP-43 tox inh 22.4µM
Cn1c(CCC(=O)OCC(=O)NCC(F)(F)F)nc(=O)c2ccccc21	none
O=C(Nc1cccc(OC(F)(F)F)c1)C1Cc2c(-c3ccco3)ccnc2O1 (stereo not drawn)	none
Cc1cccc(OCCC(=O)Nc2ccc(F)c(Cl)c2)c1	TDP-43 tox inh 12.6µM
CC(=O)Nc1ccc(NC(=O)C2Cc3c(-c4cccc(C(C)=O)c4)ccnc3O2)cc1 (stereo not drawn)	none
Cc1nc2ccccc2nc1OCC(=O)NCC(F)(F)F	none
O=C(c1ccc(N2CCCS2(=O)=O)cc1)N1CCN(c2ccccc2)CC1	none
Cc1ccc(NC(=O)Nc2ccc(F)c(Cl)c2)cc1	none
C(=N\n1cnnc1)/c1ccc(-c2ccccc2)cc1	TDP-43 tox inh 11.2µM
O=C1CCC(C(=O)N2CCC(CO)(Cc3ccc(Cl)cc3)CC2)=NN1	none
Cc1cc(Cl)ccc1OC(C)C(=O)Nc1ccc([N+](=O)[O-])cn1 (stereo not drawn)	TDP-43 tox inh 22.4µM
COCCOC1CCN(C(=O)c2cc(COc3ccc(F)cc3F)on2)CC1	none
CCc1ccc(/C=N\n2cnnc2)cc1	none
CCOC(=O)C1CCN(C(=O)/C=C/c2cccs2)CC1	none
O=C(COC(=O)c1c2ccccc2cc2ccccc12)NCC(F)(F)F	TDP-43 tox inh 22.4µM
COc1ccc(-c2noc(CN(C(=O)C(C)Oc3ccc(C)cc3)C(C)C)n2)cc1 (stereo not drawn)	TDP-43 tox inh 20µM
Cc1ccnc2ccc(SC(F)(F)F)cc12	none
CCN(CC)c1ncnc2c1ncn2[C@H]1CN(Cc2ccc(OC)cc2)C[C@@H](CO)O1	none
COc1ccc(C)cc1NC(=O)CNc1ccc(C(C)=O)cc1	none
O=C(O)CCC(=O)Nc1cccc(-c2csc(-c3ccccc3)n2)c1	none
Cc1cccc(N2CCN(C(=O)c3ccc4[nH]c(C)c(C)c4c3)CC2)c1C	none
COc1ccccc1C1CC(c2cccs2)=NN1C(=O)CCC(=O)O (stereo not drawn)	none
CCc1ccc2c(c1)NC(=O)C2(C)Cc1ccc(Cl)cc1 (stereo not drawn)	none
O=C(Cc1nnc(NC(=O)c2cccc([N+](=O)[O-])c2)s1)NCc1ccccc1	none
C=CCN(C(=O)CNC(=O)c1cccs1)C(C(=O)NC1CCCCC1)c1cccnc1 (stereo not drawn)	none
Cc1ccc(C)c(NC(=O)CN(C)C(=O)COc2ncnc3sccc23)c1	none
Cc1ccc(-c2noc(CN(C)C(=O)c3ccoc3C)n2)cc1	none
Cc1ccc(OCCC(=O)Nc2ccc(F)c(F)c2)cc1	none
COc1ccccc1NC(=O)CSc1nnc(C)s1	none
Cc1ccc(S(=O)(=O)N2CCCC2)cc1C(=O)N1CCN(Cc2ccccc2)CC1	none
Cc1ccc(-c2noc(CN(C(=O)c3ccc4c(c3)OCO4)C(C)C)n2)cc1	none
Clc1ccc(-c2cnc3ccccc3n2)cc1	none
CC(=O)NC(C)(c1ccccc1)c1nc(-c2cccc(F)c2)cs1 (stereo not drawn)	none
C=CCC(C(=O)OC)(C(=O)OC)c1ccccc1[N+](=O)[O-]	none
COc1ccc(C(=O)N2CCCC(C)(C(=O)NS(=O)(=O)C3CC3)C2)cc1 (stereo not drawn)	none
CC(C)NC(=O)C1Cc2c(-c3ccc4c(c3)OCO4)ccnc2O1 (stereo not drawn)	none
